# Assay results as given in PubChem BioAssay (NCATS).
# Unmarked numbers belong to inactive results. Records with an inconclusive call do not appear. Activity calls are given as the source filed them. The call rests on the fitted dose curve; in most records, active means well fitted curve in the direction sought with a large enough effect; inconclusive means small, poorly fitted or top-dose-only effect, or another doubt; inactive means no such curve, though single readings can be large; an effect the other way counts as inactive or inconclusive.
# Tests used:
# [1] = target: Cytochrome P450 3A4 (Homo sapiens) (UniProt P08684); test: qHTS Assay for Inhibitors and Substrates of Cytochrome P450 3A4 (AID 884); settings: recombinant CYP3A4, Luciferin-PPXE luminescence; series mostly up to 57.1 µM; further: potency means the concentration at half of the fitted maximal effect; nearly all actives have a fitted effect of over 50% in size
# Chain of Cytochrome P450 3A4 (Homo sapiens) (P08684 whole entry, looked up): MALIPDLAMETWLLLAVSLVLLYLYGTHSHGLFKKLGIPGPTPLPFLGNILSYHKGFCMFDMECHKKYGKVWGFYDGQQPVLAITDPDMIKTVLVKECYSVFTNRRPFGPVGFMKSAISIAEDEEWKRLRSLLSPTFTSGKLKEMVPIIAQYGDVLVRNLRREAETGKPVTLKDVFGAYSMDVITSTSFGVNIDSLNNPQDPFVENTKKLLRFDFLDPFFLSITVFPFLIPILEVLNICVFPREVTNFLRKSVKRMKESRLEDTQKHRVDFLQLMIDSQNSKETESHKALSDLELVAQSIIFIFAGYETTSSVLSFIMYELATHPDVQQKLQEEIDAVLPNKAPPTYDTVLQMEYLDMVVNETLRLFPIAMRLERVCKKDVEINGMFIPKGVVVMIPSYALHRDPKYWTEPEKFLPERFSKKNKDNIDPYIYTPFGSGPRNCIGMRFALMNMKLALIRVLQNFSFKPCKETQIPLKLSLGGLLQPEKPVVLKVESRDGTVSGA
# Procedure, shortened: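 20 nM human CYP3A4 with 25 uM Luciferin-PPXE (at KM) in 200 mM KPO4, preincubated 10 min with compound; NADPH regeneration started a 60 min RT reaction. Luciferin detected by luminescence, normalized to 57 uM ketoconazole as full inhibition.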
# [2] = target: Cytochrome P450 3A4 (Homo sapiens) (UniProt P08684); test: qHTS Assay for Activators of Cytochrome P450 3A4 (AID 885); settings: recombinant CYP3A4, Luciferin-PPXE luminescence, 60 min; series mostly up to 57.1 µM; further: nearly all actives have a fitted effect of over 65% in size
# Procedure, shortened: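 Signal was normalized against complete inhibition by 57 uM ketoconazole. The reaction used 20nM CYP3A4 with 25uM Luciferin-PPXE, 10-min compound preincubation and a 60-min NADPH-supported step at RT.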
# [3] = target: Cytochrome P450 2D6 (Homo sapiens) (UniProt P10635); test: qHTS Assay for Inhibitors and Substrates of Cytochrome P450 2D6 (AID 891); settings: recombinant CYP2D6, luciferin-ME EGE luminescence; series mostly up to 11.4 µM; further: nearly all actives have a fitted effect of over 60% in size; further: potency means the concentration at half of the fitted maximal effect
# Chain of Cytochrome P450 2D6 (Homo sapiens) (P10635 whole entry, looked up): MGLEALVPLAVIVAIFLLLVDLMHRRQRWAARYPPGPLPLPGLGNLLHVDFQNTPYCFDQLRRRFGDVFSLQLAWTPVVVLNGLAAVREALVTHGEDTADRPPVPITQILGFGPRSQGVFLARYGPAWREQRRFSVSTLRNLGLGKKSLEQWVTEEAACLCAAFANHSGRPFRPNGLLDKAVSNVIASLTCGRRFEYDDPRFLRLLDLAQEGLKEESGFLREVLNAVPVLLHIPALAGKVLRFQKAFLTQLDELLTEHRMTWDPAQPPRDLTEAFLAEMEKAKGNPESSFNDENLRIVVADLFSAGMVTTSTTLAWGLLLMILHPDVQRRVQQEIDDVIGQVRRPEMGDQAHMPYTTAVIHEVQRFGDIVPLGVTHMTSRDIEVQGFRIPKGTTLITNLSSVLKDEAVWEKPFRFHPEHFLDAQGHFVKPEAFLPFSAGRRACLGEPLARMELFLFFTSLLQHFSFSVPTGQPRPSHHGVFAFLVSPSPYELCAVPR
# Procedure, shortened: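 Human CYP2D6 (5 nM) with 30 uM Luciferin-ME EGE (at Km) in 100 mM KPO4, compound preincubated 10 min, then NADPH regeneration system for 60 min at room temperature. Luciferin read by luminescence; normalized to 1.43 uM quinidine.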
# [4] = target: Cytochrome P450 2C19 (Homo sapiens) (UniProt P33261); test: qHTS Assay for Inhibitors and Substrates of Cytochrome P450 2C19 (AID 899); settings: recombinant CYP2C19, luciferin-H EGE luminescence; series mostly up to 11.4 µM; further: nearly all actives have a fitted effect of over 60% in size; further: potency means the concentration at half of the fitted maximal effect
# Chain of Cytochrome P450 2C19 (Homo sapiens) (P33261 whole entry, looked up): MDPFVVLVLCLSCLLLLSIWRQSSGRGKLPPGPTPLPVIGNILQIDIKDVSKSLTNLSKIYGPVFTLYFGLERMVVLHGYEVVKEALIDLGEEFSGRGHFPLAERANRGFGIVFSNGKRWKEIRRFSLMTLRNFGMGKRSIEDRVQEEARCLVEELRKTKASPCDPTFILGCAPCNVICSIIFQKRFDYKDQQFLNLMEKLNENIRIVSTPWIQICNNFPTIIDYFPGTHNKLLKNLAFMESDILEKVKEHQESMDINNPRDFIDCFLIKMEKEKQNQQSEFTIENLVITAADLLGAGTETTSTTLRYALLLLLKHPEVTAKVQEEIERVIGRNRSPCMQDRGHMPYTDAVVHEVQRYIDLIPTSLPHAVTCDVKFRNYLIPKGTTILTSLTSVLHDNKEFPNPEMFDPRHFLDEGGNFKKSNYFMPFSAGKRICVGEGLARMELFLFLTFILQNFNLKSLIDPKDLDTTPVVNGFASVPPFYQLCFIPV
# Procedure, shortened: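 In 50mM KPO4, the reaction held 5nM enzyme and KM-level (10uM) Luciferin-H EGE; it ran 60 min at 37C after NADPH regeneration and a 10 min compound preincubation. Luminescence values were scaled to 57uM ketoconazole as complete inhibition.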
compound,measurement,setting,value
C=CC[C@@H]1C=C[C@H](Oc2ccc(C)cc2)[C@H](COC(=O)NCc2cccc3ccccc23)O1,Potency,[1],3.16 µM (active)
same,"activity change, positive = activation",[2],-96.8% [at 11.4 µM]
CCC1=C(OC(=O)N(CC)CC)N2C(=O)OC(=NCC(=O)OC)[C@]2(C)[C@H]2C1=CC[C@H]1C(=O)N(C)C(=O)[C@H]12,Potency,[1],12.6 µM (active)
same,Potency,[2],inactive
C/C(CCN1CCCc2nc(C)c(C)cc21)=N\OC[C@@H](O)COCc1ccco1,Potency,[1],3.98 µM (active)
same,"activity change, positive = activation",[2],-77.3% [at 11.4 µM]
COc1ccc(O[C@H]2C=C[C@@H](c3ccccc3)O[C@H]2COC(=O)CC/C(C)=N\O[C@@H](C)c2cc(-c3c(C)cc(C)cc3C)no2)cc1,Potency,[1],3.16 µM (active)
same,"activity change, positive = activation",[2],-63.2% [at 11.4 µM]
COC(=O)[C@@H]1C[C@H]2CC[C@H](O)C[C@H]2N1Cc1ccc(C(C)(C)C)cc1,Potency,[1],5.01 µM (active)
same,Potency,[2],inactive
Cn1c(-c2nc(-c3ccccc3)cs2)nc2ccccc21,Potency,[1],10 µM (active)
same,Potency,[2],inactive
C#CCCCO/N=C1/C[C@@H](O)[C@@H](O)[C@@H]2[C@H]3C(=O)N(c4ccc(F)cc4F)C(=O)[C@@H]3CC[C@@H]12,Potency,[1],3.16 µM (active)
same,"activity change, positive = activation",[2],-61.6% [at 11.4 µM]
O=C1[C@H]2[C@H]3[C@H](O)[C@H](O)C/C(=N/OC[C@@H](O)COCc4ccco4)[C@@H]3CC[C@@H]2C(=O)N1Cc1ccccc1,Potency,[1],3.16 µM (active)
same,"activity change, positive = activation",[2],-71.1% [at 11.4 µM]
CCC1=C(OC(=O)N(CC)CC)N2C(=O)OC(=NCCOC)[C@]2(Cc2ccccc2)[C@H]2C1=CC[C@H]1C(=O)N(CC)C(=O)[C@H]12,Potency,[1],5.01 µM (active)
same,Potency,[2],inactive
Cc1ccc(S(=O)(=O)N[C@H]2COC(=O)CC=C[C@@H](C)[C@H]3C=C[C@H](O)[C@@H](COC(=O)CC=C[C@H]2C)O3)cc1,Potency,[1],3.16 µM (active)
same,"activity change, positive = activation",[2],-86.3% [at 11.4 µM]
CN1C[C@@H]2C(c3ccccc3)C3(c4cccnc4)CC2(C3)[C@H]1c1ccccc1 (some centres not stated),Potency,[1],2.51 µM (active)
same,Potency,[2],inactive
CCCNC(=O)OC[C@@H]1O[C@H](CCO/N=C(\C)CCN2CCCc3nc(C)c(C)cc32)C=C[C@@H]1Oc1ccc(OC)cc1,Potency,[1],3.98 µM (active)
same,"activity change, positive = activation",[2],-70.1% [at 11.4 µM]
C/C(CCN1CCc2nc(-c3ccccc3)c(-c3ccccc3)cc2C1)=N\OC[C@@H](O)COCc1ccco1,Potency,[1],3.16 µM (active)
same,"activity change, positive = activation",[2],-86.5% [at 11.4 µM]
c1ccc(C2[C@H]3CN(Cc4cccnc4)[C@H](c4ccccc4)C34CC2(c2cccnc2)C4)cc1 (some centres not stated),Potency,[1],1.58 µM (active)
same,Potency,[2],inactive
C/C(CCN1CCCCc2nc(C)c(C)cc21)=N\O[C@@H](C)CN1CCCc2nc(C)c(C)cc21,Potency,[1],3.16 µM (active)
same,"activity change, positive = activation",[2],-61.2% [at 11.4 µM]
C[C@H]1C2=C3C(C[C@H]4C(=O)N(c5ccccc5)C(=O)[C@H]4[C@H]3[C@@]3(Cc4ccccc4)C(=NCCc4c[nH]c5ccccc45)OC(=O)N3C2=O)[C@H]2C(=O)N(c3ccccc3)C(=O)[C@H]21 (some centres not stated),Potency,[1],2.51 µM (active)
same,Potency,[2],inactive
Cc1c(C(=O)NC2CCCCC2)sc2nc3ccc(N)cc3n12,Potency,[1],1.58 µM (active)
same,Potency,[2],inactive
CCC1=C2CC[C@H]3C(=O)N(C)C(=O)[C@H]3[C@H]2[C@@]2(Cc3ccccc3)C(=NCCOC)OC(=O)N2C1=O,Potency,[1],10 µM (active)
same,Potency,[2],inactive
N#Cc1ccc(C23CC4(C2)[C@H](CN(Cc2cccnc2)[C@@H]4c2ccccc2)C3c2ccc(C(F)(F)F)cc2)cc1 (some centres not stated),Potency,[1],6.31 µM (active)
same,Potency,[2],inactive
COC(=O)[C@@H]1C[C@@]2(O)[C@@H](O)[C@@H](O)[C@@H](O)C[C@H]2N1CC(c1ccccc1)c1ccccc1,Potency,[1],3.16 µM (active)
same,Potency,[2],inactive
O=C1C=C(NCCO)C(=O)c2cnccc21,Potency,[1],7.94 µM (active)
same,Potency,[2],inactive
CCCCCCNC(=O)Nc1ccc(S(=O)(=O)Nc2ccc(CCNC[C@H](O)COc3ccc(O)cc3)cc2)cc1,Potency,[1],7.94 µM (active)
same,Potency,[2],inactive
CCC1=C2CC[C@H]3C(=O)N(CC)C(=O)[C@H]3[C@H]2[C@@]2(Cc3ccccc3)C(=O)N(Cc3ccccc3)C(=O)N2C1=O,Potency,[1],3.98 µM (active)
same,Potency,[2],inactive
CCC1=C(OC(=O)N(CC)CC)N2C(=O)OC(=NCc3ccccc3)[C@]2(C)[C@H]2C1=CC[C@H]1C(=O)NC(=O)[C@H]12,Potency,[1],5.01 µM (active)
same,Potency,[2],inactive
CC(=O)OC[C@@H]1O[C@H](CCO/N=C(\C)CCC(=O)OC[C@@H]2O[C@H](C#Cc3ccccc3)C=C[C@@H]2Oc2ccc(C)cc2)C=C[C@@H]1OC(C)=O,Potency,[1],3.16 µM (active)
same,"activity change, positive = activation",[2],-92.8% [at 11.4 µM]
C[C@@H](c1ccccc1)N1C(=O)[C@H]2[C@H]3[C@H](O)[C@H](O)C/C(=N/OC[C@@H](O)COCc4ccco4)[C@H]3CC[C@@H]2C1=O,Potency,[1],3.98 µM (active)
same,"activity change, positive = activation",[2],-66.6% [at 11.4 µM]
CC1(C)CC(=O)c2c(oc3cc4c(cc23)OCO4)C1,Potency,[1],3.98 µM (active)
same,Potency,[2],inactive
O=C1[C@H]2[C@H]3[C@H](O)[C@H](O)C/C(=N/OCc4ccccc4)[C@@H]3CC[C@@H]2C(=O)N1Cc1ccc2c(c1)OCO2,Potency,[1],2 µM (active)
same,"activity change, positive = activation",[2],-100% [at 11.4 µM]
CCC1=C(OC(=O)N(CC)CC)N2C(=O)OC(=NCCc3c[nH]c4ccccc34)[C@]2(C)[C@H]2C1=CC[C@H]1C(=O)NC(=O)[C@H]12,Potency,[1],2.51 µM (active)
same,Potency,[2],inactive
CCc1cc2c(nc1CC)CCN(CC/C(C)=N/O[C@@H](C)c1cc(-c3c(C)cc(C)cc3C)no1)C2,Potency,[1],3.98 µM (active)
same,"activity change, positive = activation",[2],-69% [at 11.4 µM]
CC(Cc1ccccc1)C(=O)NCc1ccncc1 (configuration not stated),Potency,[1],2.51 µM (active)
same,Potency,[2],inactive
FC(F)(F)c1ccc(CN2C[C@@H]3C(c4ccccc4)C4(c5cccnc5)CC3(C4)[C@H]2c2ccccc2)cc1 (some centres not stated),Potency,[1],15.8 µM (active)
same,Potency,[2],inactive
Clc1ccc(C2[C@H]3CN(CC4CCCCC4)[C@H](c4ccccc4)C34CC2(c2cccnc2)C4)cn1 (some centres not stated),Potency,[1],3.98 µM (active)
same,Potency,[2],inactive
CO[C@@H]1COC(=O)CCC[C@@H](C)[C@H](OC)COC(=O)[C@H](Cc2ccccc2)NC(=O)C/C=C\[C@H]1C,Potency,[1],3.98 µM (active)
same,"activity change, positive = activation",[2],-87.8% [at 11.4 µM]
C=CCC1C=CC(Oc2ccc(F)cc2C)C(CO)O1 (configuration not stated),Potency,[1],3.98 µM (active)
same,"activity change, positive = activation",[2],-81.3% [at 11.4 µM]
same,Potency,[3],inactive
same,Potency,[4],0.251 µM (active)
CC(=O)OC[C@H]1O[C@@H](O/N=C(\C)CCC(=O)OC[C@@H]2O[C@H](C#Cc3ccccc3)C=C[C@@H]2Oc2ccc(C)cc2)[C@H](OC(C)=O)[C@@H](OC(C)=O)[C@H]1OC(C)=O,Potency,[1],3.16 µM (active)
same,"activity change, positive = activation",[2],-90.4% [at 11.4 µM]
same,Potency,[3],3.98 µM (active)
COc1ccc(O[C@H]2C=C[C@@H](c3ccccc3)O[C@@H]2CO/N=C(\C)CCN2CCCc3nc(C)c(C)cc32)cc1,Potency,[1],3.16 µM (active)
same,"activity change, positive = activation",[2],-63.6% [at 11.4 µM]
same,Potency,[3],3.16 µM (active)
same,Potency,[4],0.398 µM (active)
OCC1OC(c2ccc3c(c2)OCO3)C=CC1Oc1cc(Cl)cc(Cl)c1 (configuration not stated),Potency,[1],0.316 µM (active)
same,"activity change, positive = activation",[2],-90.6% [at 11.4 µM]
same,Potency,[3],3.16 µM (active)
same,Potency,[4],0.0794 µM (active)
CCOC(c1cc(OC)cc([N+](=O)[O-])c1OC)C(C)C(OC)[C@@H](C)/C=C/CC(=O)OC (some centres not stated),Potency,[1],3.98 µM (active)
same,"activity change, positive = activation",[2],-78.6% [at 11.4 µM]
same,Potency,[3],inactive
same,Potency,[4],1 µM (active)
COC(=O)[C@@H]1C[C@@H]2CC[C@@H](O)C[C@@H]2N1Cc1ccc(Cl)cc1,Potency,[1],15.8 µM (active)
same,Potency,[2],inactive
CCCNC(=O)OC[C@@H]1O[C@H](CCO/N=C2\c3cc(OC)ccc3O[C@H](c3cccc(OC)c3)[C@H]2O)C=C[C@@H]1Oc1ccc(OC)cc1,Potency,[1],5.01 µM (active)
same,"activity change, positive = activation",[2],-120% [at 11.4 µM]
same,Potency,[4],1.58 µM (active)
CCCCC#CC1C=CC(Oc2cc(OC)c(OC)c(OC)c2)C(COC(=O)OCC)O1 (configuration not stated),Potency,[1],2.51 µM (active)
same,"activity change, positive = activation",[2],-83.6% [at 11.4 µM]
same,Potency,[3],inactive
same,Potency,[4],inactive
COc1ccc(O[C@H]2C=C[C@@H](c3ccccc3)O[C@H]2COC(=O)CC/C(C)=N\O[C@@H](C)CN2CCCc3nc(C)c(C)cc32)cc1,Potency,[1],3.16 µM (active)
same,"activity change, positive = activation",[2],-97% [at 11.4 µM]
same,Potency,[3],3.16 µM (active)
same,Potency,[4],3.16 µM (active)
C/C(CCC(=O)OC[C@@H]1O[C@H](C#Cc2ccccc2)C=C[C@@H]1Oc1ccc(C)cc1)=N/O[C@@H](C)CN1CCCc2nc(C)c(C)cc21,Potency,[1],3.98 µM (active)
same,"activity change, positive = activation",[2],-95.5% [at 11.4 µM]
same,Potency,[3],3.16 µM (active)
same,Potency,[4],3.16 µM (active)
COC(=O)[C@@H]1CC[C@H](C)[C@@H](c2ccc(C)cc2)N1C(=O)c1ccc(/C=N\OC[C@@H](C)[C@H](OCc2ccccc2)C(C)C)cc1,Potency,[1],3.98 µM (active)
same,"activity change, positive = activation",[2],-66.5% [at 11.4 µM]
same,Potency,[3],3.98 µM (active)
CO/N=C(/C)CCC(=O)OC[C@@H]1O[C@H](C#Cc2ccccc2)C=C[C@@H]1Oc1ccc(C)cc1,Potency,[1],3.98 µM (active)
same,"activity change, positive = activation",[2],-90.5% [at 11.4 µM]
same,Potency,[3],inactive
same,Potency,[4],3.98 µM (active)
C/C=C/OC(=O)NC(c1ccccc1)[C@@]1(C(=O)OCC)CCCC1=O (some centres not stated),Potency,[1],0.0158 µM (active)
same,"activity change, positive = activation",[2],-71.4% [at 11.4 µM]
same,Potency,[3],inactive
COc1cccc([C@@H]2Oc3ccc(OC)cc3/C(=N/OC[C@@H](O)COCc3ccco3)[C@@H]2O)c1,Potency,[1],3.16 µM (active)
same,"activity change, positive = activation",[2],-84.1% [at 11.4 µM]
same,Potency,[4],1.58 µM (active)
